# Among all 2,100 compounds or so, about 670 (32%) were called active. Inconclusive results (about 50%) are left out. This is one part of the list. Unmarked numbers belong to inactive results. Calls follow the shape of the dose curve; as a rule, active = well fitted inhibition curve with a large enough effect; inconclusive = small, poorly fitted or top-dose-only effect; inactive = no such curve, though single readings can be large or run the other way.
# Experiment: CMV-Luciferase Counterscreen for Inhibitors of ATXN expression; also: nearly all actives have a fitted effect of over 55% in size
# Conditions: HEK-293 CMV-luciferase reporter, luminescence, 24 h; series mostly up to 57.5 µM; activity change, negative = inhibition: at the top concentration
# % is scaled to controls: 0 for no effect and ±100 for the full control effect; potency is read from the fitted curve at half-maximal effect.
Compound,"activity change, negative = inhibition",Potency
O=C(Nc1cccnc1)C1Cc2c(-c3ccc4c(c3)OCO4)ccnc2O1 (stereo not given),-23.6% [at 11.4 µM],–
Brc1cnc2nc(SCc3nc4ccccc4[nH]3)[nH]c2c1,361% [at 11.4 µM],–
Cc1cccc(N2CCN(C(=O)CC(NC(=O)c3ccccc3Cl)c3ccccc3)CC2)c1C (stereo not given),–,25.1 µM (active)
CC(=O)NC(c1ccc2ccccc2c1)c1ccc2cccnc2c1O (stereo not given),–,0.355 µM (active)
COc1ccc(F)cc1-c1cc(NC=O)c2ncc(-c3cccc(C(=O)N(C)C)c3)n2c1,-8.79% [at 11.4 µM],–
C[C@@H]1C[C@@H]2O[C@H]2/C=C\C=C\C(=O)Cc2c(Cl)c(O)cc(O)c2C(=O)O1,25.3% [at 11.4 µM],–
CC1(C(=O)Nc2cnc3ccccc3c2)CCN1C(=O)c1ccccc1CCc1ccccc1 (stereo not given),–,28.2 µM (active)
CC[n+]1c(/C=C/c2c[nH]c3ccccc23)ccc2cc(C)ccc21,–,35.5 µM (active)
O=c1c2ccccc2sc2c(CO)ccc(NCCN3CCCCC3)c12,–,22.4 µM (active)
COc1ccc(N2CCN(C(=O)c3cc4c(C)nc5ccccc5c4o3)CC2)cc1,–,22.4 µM (active)
CC(C)[C@@H]1CC[C@@H](C)C[C@H]1OC(=O)C[n+]1cc(-c2ccc(Cl)cc2)n2c1CCCCC2,–,14.1 µM (active)
CCCOCc1ccc(O)c2ncccc12,–,20 µM (active)
CC1CCCCN1S(=O)(=O)c1ccc(C(=O)Nc2nnc(-c3ccncc3)o2)cc1 (stereo not given),–,8.91 µM (active)
COc1ccc(Nc2nc(N3CCCC3)c3ccccc3n2)cc1,–,10 µM (active)
Cc1cccc(/C=N/NC(=O)c2cccc(Cl)c2)n1,-14.3% [at 11.4 µM],–
Cc1ccccc1S(=O)(=O)Cc1ccc(C(=O)N2CCN(c3cccc(C)c3C)CC2)o1,–,3.98 µM (active)
Cc1c(CC(=O)NCCCC(=O)O)c(=O)oc2cc3c(cc12)CCC(C)(C)O3,–,11.2 µM (active)
CSCC[C@H](NC(=O)OC(C)(C)C)C(=O)N/N=C/c1cccc2cccnc12,-26.9%,–
Oc1ccc(N2CCN(c3ccnc4cc(Cl)ccc34)CC2)cc1,–,11.2 µM (active)
COc1ccc(CC(N)c2csc(NC(=O)c3cc(C(C)(C)C)nn3Cc3ccccc3)n2)cc1 (stereo not given),-13.8% [at 11.4 µM],–
Cc1cc(C)cc(NC(=O)CCC(=O)Nc2cc(C)on2)c1,165% [at 11.4 µM],–
CCN(CC)S(=O)(=O)c1cccc(C(=O)N/N=C(\C)c2ccc(O)cc2O)c1,–,4.47 µM (active)
O=C(NCCc1csc(-c2cccnc2)n1)c1cccc(Cl)c1,-26.6%,–
COc1cc(/C=N/Nc2snc(SC)c2C#N)cc(OC)c1OC,1.9%,–
COc1ccc(CC(=O)Nc2nc(-c3ccc(OC)c(OC)c3)cs2)cc1OC,–,3.55 µM (active)
CCN(CC)CCNC(=O)c1ccc(NC(=O)c2ccccc2-c2ccc(C(F)(F)F)cc2)cc1,-16.1%,–
CCCc1nc(NC2CCCCC2)c(C#N)c2c1COC(C)(C)C2,-15.4% [at 11.4 µM],–
COc1ccc(-c2csc3ncnc(Sc4nnnn4C)c23)cc1,–,3.98 µM (active)

Compound,"activity change, negative = inhibition",Potency
CN(C)CCCN(C(=O)c1ccc(S(=O)(=O)N(C)Cc2ccccc2)cc1)c1nc2c(F)cccc2s1,-26.4%,–
Cc1cccc2sc(NNC(=O)c3ccc(S(=O)(=O)N4CCCC(C)C4)cc3)nc12 (stereo not given),–,4.47 µM (active)
Cc1ccc2c(Cl)cc(Cl)c(O)c2n1,–,8.91 µM (active)
O=c1c(O)c(-c2ccccc2)oc2ccccc12,-28.6% [at 11.4 µM],–
CN(C)c1ccc(C(=O)N/N=C/c2cc(Br)cc(Br)c2O)cc1,–,3.16 µM (active)
Cc1cc2oc3cc(NCCC4CCCN4C)ccc3c(=O)c2cc1C (stereo not given),108%,–
NC(=O)N/N=C/c1c(O)ccc2oc3c(c12)CCCC3,111%,–
COc1ccccc1NC(=S)NC(=O)c1ccc(Cn2cc(Br)cn2)cc1,-18.1%,–
Cc1onc(-c2c(Cl)cccc2Cl)c1C(=O)N/N=C(\N)COc1ccc(Cl)cc1,–,3.55 µM (active)
Cn1c(SCC(=O)N/N=C/c2ccc([N+](=O)[O-])s2)nnc1-c1ccc(Cl)cc1,–,15.8 µM (active)
CCC(C)n1cnc2c(c1=O)c1nc3ccccc3nc1n2-c1ccc2c(c1)OCCO2 (stereo not given),2.65%,–
CCC(=O)NC(c1ccco1)c1cc(Br)c2cccnc2c1O (stereo not given),–,8.91 µM (active)
O=C(O)CCn1cc(/C=C/C(=O)c2ccc(Cl)cc2)c(-c2ccc(Br)cc2)n1,–,10 µM (active)
O=c1c2c(nc3c(-c4ccc(Cl)cc4)c[nH]n13)CCCC2,–,0.891 µM (active)
Cc1ccc(Cl)cc1N1CCN(C(=O)CCS(=O)(=O)c2ccc3c(c2)NC(=O)CO3)CC1,–,14.1 µM (active)
Cc1ccc(C(=O)CN2C(=O)c3ccccc3S2(=O)=O)cc1,–,0.398 µM (active)
COc1cccc(/C=N/NC(=O)Cn2nc(C)c([N+](=O)[O-])c2C)c1O,–,8.91 µM (active)
CN(C)CCCNc1nc2cc(-c3cccc(Cl)c3)sc2c(=O)n1C,-10.1%,–
CC(C)(C)OC(=O)NNc1c2ccccc2nc2ccccc12,–,2.24 µM (active)
O=C(N/N=C/c1cc(Cl)ccc1O)c1cccnc1,–,0.631 µM (active)
COc1cccc(/C=N/NC(=O)CSCC(=O)Nc2ccccc2)c1O,–,1.26 µM (active)
Cc1cc(Nc2cccc([N+](=O)[O-])c2)n2c(nc3ccccc32)c1C#N,–,1.26 µM (active)
O=C(/C=C/Nc1ccc(S(=O)(=O)Nc2ncccn2)cc1)c1ccc(Cl)c(Cl)c1,-27%,–
Cc1ccc(/C=C2\SC(=S)N(CCCC(=O)Nc3cccnc3)C2=O)cc1,–,3.98 µM (active)
O=C(NCc1ccco1)c1ccc(-c2cccc(Cl)c2)o1,34.1%,–
Cc1ccsc1/C=C/C1=Cc2c(sc(NC(=O)CSc3n[nH]c(N)n3)c2C#N)C(C)(C)C1,-26.7%,–
COc1ccc(NS(=O)(=O)c2ccc(C(=O)Nc3c(C)n(C)n(-c4ccccc4)c3=O)cc2)cc1,0.165% [at 11.4 µM],–

# Reference: PubChem BioAssay AID1745847 (National Center for Advancing Translational Sciences (NCATS), 2022)
